Bioassay records as filed in PubChem BioAssay.
proKLK7 act – proKLK7 (human) activation, primary screen; P49862; purified proKLK7, EDANS-DABCYL substrate fluorescence; 100% is mature enzyme control, 0% vehicle; activation, % at 7 µM; 0.9% of 370,000 active;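 active = activation above the mean of all tested compounds plus 3 SD, computed per campaign excluding outliers beyond control limits, cut at about 13% in these data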
FAS-TE inh – inhibitors of human fatty acid synthase thioesterase domain. P49327. recombinant FAS-TE, OMFH fluorogenic substrate, fluorescence endpoint. inhibition, % at 15 µM. 0.67% of 360,000 active. AID 602261;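 active = compounds whose normalised, plate-corrected inhibition of enzyme fluorescence in the single-dose primary screen is 50% or more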;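 note: 0% = DMSO with enzyme and 100% = substrate without enzyme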
Target sequence (P49327 whole entry, looked up, the tested form may be a part): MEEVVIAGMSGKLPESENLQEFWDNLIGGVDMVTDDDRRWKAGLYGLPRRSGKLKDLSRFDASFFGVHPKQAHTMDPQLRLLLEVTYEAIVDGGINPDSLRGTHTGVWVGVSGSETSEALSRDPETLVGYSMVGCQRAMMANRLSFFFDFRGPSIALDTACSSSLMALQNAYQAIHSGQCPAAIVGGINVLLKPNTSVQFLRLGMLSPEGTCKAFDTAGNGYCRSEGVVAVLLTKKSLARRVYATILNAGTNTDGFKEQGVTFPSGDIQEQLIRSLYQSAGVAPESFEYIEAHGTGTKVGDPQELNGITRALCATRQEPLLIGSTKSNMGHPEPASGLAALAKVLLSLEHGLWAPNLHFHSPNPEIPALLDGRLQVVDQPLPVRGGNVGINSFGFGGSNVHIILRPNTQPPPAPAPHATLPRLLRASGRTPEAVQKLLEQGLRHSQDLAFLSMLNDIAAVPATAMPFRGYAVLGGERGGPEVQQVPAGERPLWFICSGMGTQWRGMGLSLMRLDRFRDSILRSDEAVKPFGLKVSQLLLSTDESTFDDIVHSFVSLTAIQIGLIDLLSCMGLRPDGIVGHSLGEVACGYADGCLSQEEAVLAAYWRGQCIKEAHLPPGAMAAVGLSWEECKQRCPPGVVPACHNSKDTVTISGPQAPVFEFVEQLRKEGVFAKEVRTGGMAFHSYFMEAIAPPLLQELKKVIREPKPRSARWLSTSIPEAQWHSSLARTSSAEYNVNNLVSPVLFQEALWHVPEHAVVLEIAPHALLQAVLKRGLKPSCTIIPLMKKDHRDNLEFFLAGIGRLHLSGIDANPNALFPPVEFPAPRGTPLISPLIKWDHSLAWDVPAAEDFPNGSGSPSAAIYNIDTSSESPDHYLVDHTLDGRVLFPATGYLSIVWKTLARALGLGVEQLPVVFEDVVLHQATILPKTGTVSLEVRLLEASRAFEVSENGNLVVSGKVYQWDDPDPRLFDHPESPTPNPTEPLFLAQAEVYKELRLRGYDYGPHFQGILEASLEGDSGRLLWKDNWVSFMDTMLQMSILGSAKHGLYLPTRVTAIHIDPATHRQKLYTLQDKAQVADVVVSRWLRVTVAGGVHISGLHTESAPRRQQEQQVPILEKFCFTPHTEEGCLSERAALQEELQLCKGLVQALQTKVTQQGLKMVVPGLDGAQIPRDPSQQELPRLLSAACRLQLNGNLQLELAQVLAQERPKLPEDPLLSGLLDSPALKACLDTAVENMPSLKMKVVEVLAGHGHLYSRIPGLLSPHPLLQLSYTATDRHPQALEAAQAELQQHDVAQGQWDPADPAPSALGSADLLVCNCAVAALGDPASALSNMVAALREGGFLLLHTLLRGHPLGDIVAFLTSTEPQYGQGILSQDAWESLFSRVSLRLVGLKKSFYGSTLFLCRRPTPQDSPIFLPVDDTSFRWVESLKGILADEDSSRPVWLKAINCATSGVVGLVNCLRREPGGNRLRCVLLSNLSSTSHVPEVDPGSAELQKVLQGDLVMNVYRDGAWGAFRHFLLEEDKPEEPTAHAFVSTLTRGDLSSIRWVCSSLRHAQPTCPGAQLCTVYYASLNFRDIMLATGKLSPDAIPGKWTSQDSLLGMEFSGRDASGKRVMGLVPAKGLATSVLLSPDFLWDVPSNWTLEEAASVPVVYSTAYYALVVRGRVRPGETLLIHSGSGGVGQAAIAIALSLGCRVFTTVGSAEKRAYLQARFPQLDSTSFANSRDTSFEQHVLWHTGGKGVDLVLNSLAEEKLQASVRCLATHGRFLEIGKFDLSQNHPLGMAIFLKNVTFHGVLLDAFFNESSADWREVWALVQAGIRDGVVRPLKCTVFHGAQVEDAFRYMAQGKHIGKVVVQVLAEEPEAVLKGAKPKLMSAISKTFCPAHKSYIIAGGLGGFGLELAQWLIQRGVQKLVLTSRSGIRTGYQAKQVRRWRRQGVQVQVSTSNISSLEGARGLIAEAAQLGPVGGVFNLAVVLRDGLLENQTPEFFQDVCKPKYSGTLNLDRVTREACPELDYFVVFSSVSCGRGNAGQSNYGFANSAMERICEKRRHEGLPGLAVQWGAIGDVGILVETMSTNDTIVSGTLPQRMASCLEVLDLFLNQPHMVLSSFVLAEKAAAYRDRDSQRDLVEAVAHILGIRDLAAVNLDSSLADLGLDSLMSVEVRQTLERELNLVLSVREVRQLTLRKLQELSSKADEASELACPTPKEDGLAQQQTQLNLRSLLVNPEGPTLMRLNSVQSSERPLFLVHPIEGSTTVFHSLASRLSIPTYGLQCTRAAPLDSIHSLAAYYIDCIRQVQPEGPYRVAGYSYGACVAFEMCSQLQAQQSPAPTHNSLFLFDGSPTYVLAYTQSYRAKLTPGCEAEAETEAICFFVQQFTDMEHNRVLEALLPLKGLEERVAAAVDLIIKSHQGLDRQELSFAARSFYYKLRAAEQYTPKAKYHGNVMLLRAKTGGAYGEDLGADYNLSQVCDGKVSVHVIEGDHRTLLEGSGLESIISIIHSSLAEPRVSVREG
GAA850 FXN act – frataxin GAA850 promoter activation | HEK293 lucGAA850 FXN promoter luciferase reporter, 24 h; percent of 10 µM SAHA response | activation, % at 6 µM | 0.56% of 360,000 active;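 active = activation above the average of all compounds screened plus 3 SD, cutoff fixed separately per campaign, cut at about 7.5% in these data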;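 note: 0% = DMSO wells and 100% = 10 µM SAHA wells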
SMARCA2 activ – activators of SMARCA2 function; MG213 cells, MMTV-luciferase reporter, dexamethasone, overnight; activation, % at 9.1 µM; 1% of 370,000 active; AID 652017; in the data active = activation above about 7.8%;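 note: 0% = vehicle wells and 100% = reference activator wells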
SMARCA2 conf – SMARCA2 activation, confirmation screen; MG213 cells, MMTV-luciferase with dexamethasone, luminescence, overnight; MG213 cells expressing E1A, Rb sequestered; DMSO wells 0%, reference activator 100%; shares compounds with SMARCA2 activ; AID 652260; 30% of 3,500 active; activation, % at 9.1 µM;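 active = activation above its plate's cutoff, the mean activation of tested wells plus 3 SD, cut at about 7.9% in these data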
GAL4-VP16 Luc – activates GAL4-VP16 luciferase, flagging SMARCA2 activator hits; shares compounds with SMARCA2 activ; HEK293 GAL4-VP16 pG5luc reporter, luciferase luminescence; scaled: DMSO wells 0%, SAHA wells 100%; activation, % at 9.1 µM; 41% of 3,500 active; AID 686939;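 active = activation above the solvent-only control well mean plus 3 SD, averaged across control plates, cut at about 5.2% in these data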
* marks the source's active call; other numbers are inactive results; / = no result shown. Most compounds without a hit are left out; they make up all but 2.9% or so of the library.

SMILES	proKLK7 act	FAS-TE inh	GAA850 FXN act	SMARCA2 activ	SMARCA2 conf	GAL4-VP16 Luc
Cc1cc2nc(/C=C/c3nc4cc(C)c(C)cc4[nH]3)[nH]c2cc1C	-1.7	1.1	1.0	4.9	/	/
CCn1c(O)c(N=Nc2ccc(Cl)c(C(=O)O)c2)c2ccccc21	-0.4	-1.2	4.0	10.9*	-4.2	1.2
O=S(=O)(Cc1cc(NCc2ccccc2)nc(-c2ccccn2)n1)c1ccccc1	1.0	-3.0	0.3	-0.6	/	/
N#C/C(=C/c1cc[nH]c1)C(N)=S	1.0	-3.3	-0.5	8.6*	-4.3	1.0
Cc1c(Cl)cnc(NC(=O)COC(=O)CCc2nc3ccccc3s2)c1Cl	-0.2	-0.6	-0.4	9.3*	-2.4	-0.4
COc1cc(/C=C/c2ccc3cccc(O)c3n2)cc(OC)c1OC	11.1	10.0	-5.5	-3.9	/	/
COc1ccccc1NC(=O)CSc1nncn1-c1cccnc1	0.2	-4.5	0.3	12.8*	0.1	0.2
O=C(c1cc(-c2ccc(Br)cc2)on1)N1CCOCC1	-0.5	1.1	3.4	7.0	/	/
O=C(Nc1nc(=O)c2ccccc2s1)c1ccccc1	1.6	-9.7	2.8	24.0*	5.7	9.6*
C=C(C)CSc1nnc(-c2ccc(OC)cc2)n1N	-0.8	-9.8	1.7	9.5*	-0.3	2.0
CCCn1c(C)c(CC(=O)Nc2ccc(N(C)c3ccccn3)cc2)c2ccccc21	4.0	/	/	-0.5	/	/
CCCNCc1cc(Cl)c(OCC)c(Cl)c1	-0.4	-4.5	-1.6	9.1*	-3.9	-1.4
NC(=O)C1CCCN(Cc2ccc(Cl)cc2)C1 (centres undefined)	0.7	-6.4	1.2	8.3*	6.0	-1.1
Nc1cc(N)cc(Cc2ccccc2)c1	0.3	5.6	/	0.7	/	/
CCc1nc(SCc2cc(Cl)ccc2OC)n[nH]1	0.5	-2.9	0.8	9.4*	-1.1	0.0
Cc1ccc(-c2nnc(/C=C/c3ccccc3)o2)cc1	-0.4	8.9	4.6	9.1*	7.4	10.1*
CCOc1ccc(S(=O)(=O)N2CCN(C(=O)CCC(=O)N3CCOCC3)CC2)cc1	0.2	0.4	1.5	-4.5	/	/
O=C1Nc2ccccc2C1(c1ccccc1)c1ccccc1	0.4	4.5	-1.6	11.2*	3.3	-2.0
CC(C)NC(=O)N(C)C[C@@H]1Oc2ccc(NC(=O)CCN3CCOCC3)cc2CC(=O)N([C@@H](C)CO)C[C@@H]1C	0.3	-8.9	0.7	2.4	/	/
Cc1cccc(C)c1NC(=O)C1(N(Cc2ccco2)C(=O)c2ccccn2)CCCC1	-0.2	-2.4	1.0	1.3	/	/
CN1C[C@@H]2C(c3ccccc3)C3(c4ccc(C#N)cc4)CC2(C3)[C@H]1c1ccccc1 (some centres undefined)	0.3	9.8	-0.5	-1.1	/	/
CO/N=C/CC(=O)c1cnc(-c2ccc(Cl)cc2)s1	-0.5	-5.8	5.3	-0.4	/	/
CCCn1nnnc1NC(=O)c1ccc(C)cc1Cl	0.3	-6.3	0.7	8.0*	-1.2	0.0
CC(C)n1c(SCC(N)=O)nc2c1c(=O)n(C)c(=O)n2C	0.1	-9.3	1.1	4.3	/	/
N#Cc1ccc(S(=O)(=O)Nc2ccc3ccccc3n2)cc1	1.6	-3.7	1.0	-1.7	/	/
SMILES	proKLK7 act	FAS-TE inh	GAA850 FXN act	SMARCA2 activ	SMARCA2 conf	GAL4-VP16 Luc
CCOC1=C2CN(S(=O)(=O)c3ccccc3)[C@@H](c3ccccc3)C[C@H]2[C@H]2C(=O)N(c3ccccc3)C(=O)[C@H]2C1	-0.3	/	/	1.7	/	/
COc1ccccc1CNc1ncnc2c1cnn2-c1ccccc1	-0.2	8.8	0.0	8.2*	0.8	4.2
COc1cccc(NC(=O)CCc2c(C)nn(-c3ccc(N4CCOCC4)nn3)c2C)c1	-0.6	-4.9	-1.1	10.6*	1.8	2.9
O=C(c1noc2c1CCc1ccccc1-2)N1CCOCC1	0.6	-6.0	2.6	9.3*	9.6*	4.8
O=C(c1ccc(N2CCCC2)c([N+](=O)[O-])c1)N1CCN(CCO)CC1	-0.4	-4.5	2.4	-1.4	/	/
Cc1ccc(S(=O)(=O)c2nc(C)oc2N2CCOCC2)cc1	0.3	-4.1	1.8	-3.1	/	/
CCOC(=O)/C=C/c1cccc(C)c1O	-0.7	/	/	0.5	/	/
CN(C1(C)CCS(=O)(=O)C1)S(=O)(=O)c1ccc(F)cc1 (centres undefined)	-0.2	-4.3	2.7	-3.0	/	/
O=C(NNS(=O)(=O)c1ccc([N+](=O)[O-])cc1)c1ccccc1	-0.3	12.6	1.0	-2.2	/	/
Cc1cccc(-n2c(SCC(=O)O)nc3sc4c(c3c2=O)CCC4)c1	-0.6	-2.1	2.5	2.9	/	/
COC(=O)C1C2C=CC3(CN(c4ccc(Cl)c(F)c4)C(=O)C13)O2 (centres undefined)	-0.1	3.2	-1.7	-1.7	/	/
C=CCn1c(SCC(=O)Nc2ccc(-c3nc4ccc(C)cc4s3)cc2)nnc1-c1ccncc1	-3.5	-12.7	6.9	8.9*	4.6	9.2*
CC1(C)CC(=O)CC2(C1)NCC(c1ccccc1)c1c2[nH]c2ccccc12 (centres undefined)	0.3	4.1	-2.6	8.7*	-1.9	1.2
COc1ccc(/C=C/C(=O)c2ccc3c(c2)OCO3)c(OC)c1	-2.1	5.4	6.3	10.7*	8.8*	8.0*
O=C(Cc1cccs1)Nc1ccc(-c2nc3ccccc3[nH]2)cc1	8.4	4.9	4.2	8.8*	7.4	13.1*
COc1ccc(C(=O)/C=C/c2ccc3c(c2)OCCO3)cc1	-2.6	11.8	4.2	-0.2	/	/
Cc1cc(C)c(C)c(S(=O)(=O)N2CCC(C(=O)N3CCCC3)CC2)c1C	-0.7	2.1	0.9	-0.7	/	/
COc1ccccc1CC(=O)N1CCC(CCC(=O)NC2CC2)CC1	-0.2	-9.9	-1.1	8.8*	-2.8	1.4
Cc1cccc(C)c1NC(=O)CNC(=O)CN1C(=O)NC2(CCc3ccccc32)C1=O (centres undefined)	-0.2	-2.5	-0.1	-1.3	/	/
COc1ccccc1OCCn1nnc2ccccc21	0.4	-2.4	3.4	10.7*	7.1	4.7
O=C(CCN1C(=O)c2ccccc2C1=O)NCc1ccc(F)cc1	-0.6	-5.5	2.0	-4.1	/	/
O=C(CSc1nnc(-c2cccnc2)o1)Nc1cccc(F)c1	0.1	-7.4	3.8	1.4	/	/
C[C@@H]1CN([C@H](C)CO)C(=O)CCCn2cc(nn2)CO[C@H]1CN(C)S(=O)(=O)c1ccc(Cl)cc1	-0.1	/	/	-3.0	/	/
ClC(Cl)(c1nnnn1-c1ccccc1)c1nnnn1-c1ccccc1	-0.6	-7.5	1.0	23.6*	-4.2	-0.8
CC(=O)Nc1nc(=O)c2ccccc2s1	-0.4	-8.2	-0.1	8.3*	1.0	2.1
